Assay results reported in PubChem BioAssay AID1159580 (chemical genetic matrix, 2015).
Among all 5,500 compounds or so, about 2,000 (36%) were called active. Roughly 18% stayed inconclusive and do not appear here. No stated cut-off is given here; in the data, active means normalized growth mostly below about 0.91 (no sharp cut-off); inconclusive means no clear call, values can overlap the other calls; inactive means mostly above about 0.92. This is one part of the list.

Assay: chemical genetic growth profiling, strain panel (AID 1159580);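 further: tested at 20 µM; growth read once vehicle control cultures reached saturation at 30 °C; 1 = growth at the plate median or of vehicle wells; lower values mean less growth of the strain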
Settings: growth OD

Measured: normalized growth

Clc1ccc(Cl)cc1
inactive: S. cerevisiae deletion strains, locus YAL013W, strain DEP1, hits give low values 1.01 | S. cerevisiae deletion strains, locus YBR021W, strain FUR4, hits give low values 1.01 | S. cerevisiae deletion strains, locus YBR229C, strain ROT2, hits give low values 1.01 | S. cerevisiae deletion strains, locus YCL029C, strain bik1, hits give low values 0.994 | S. cerevisiae deletion strains, locus YDL035C, strain GPR1, hits give low values 1.02 | S. cerevisiae deletion strains, locus YDL074C, strain BRE1, hits give low values 1.04 | S. cerevisiae deletion strains, locus YDL101C, strain DUN1, hits give low values 1.02 | S. cerevisiae deletion strains, locus YDL134C, strain PPH21, hits give low values 1 | S. cerevisiae deletion strains, locus YDL185W, strain tfp1, hits give low values 0.968 | S. cerevisiae deletion strains, locus YDL192W, strain arf1, hits give low values 0.983 | S. cerevisiae deletion strains, locus YDR101C, strain arx1, hits give low values 0.986 | S. cerevisiae deletion strains, locus YDR150W, strain NUM1, hits give low values 1 | S. cerevisiae deletion strains, locus YDR162C, strain NBP2, hits give low values 1.01 | S. cerevisiae deletion strains, locus YDR318W, strain mcm21, hits give low values 0.99 | S. cerevisiae deletion strains, locus YDR388W, hits give low values 0.988 | S. cerevisiae deletion strains, locus YDR502C, strain sam2, hits give low values 0.993 | S. cerevisiae deletion strains, locus YEL061C, strain CIN8, hits give low values 1 | S. cerevisiae deletion strains, locus YER110C, hits give low values 0.979 | S. cerevisiae deletion strains, locus YER155C, strain BEM2, hits give low values 1.01 | S. cerevisiae deletion strains, locus YER167W, strain BCK2, hits give low values 1.01 | S. cerevisiae deletion strains, locus YGL078C, strain dbp3, hits give low values 0.974 | S. cerevisiae deletion strains, locus YGL086W, strain mad1, hits give low values 1 | S. cerevisiae deletion strains, locus YGL248W, strain PDE1, hits give low values 1.01 | S. cerevisiae deletion strains, locus YGR078C, strain PAC10, hits give low values 1.02 | S. cerevisiae deletion strains, locus YGR135W, strain pre9, hits give low values 0.99 | S. cerevisiae deletion strains, locus YGR229C, strain SMI1, hits give low values 1.02 | S. cerevisiae deletion strains, locus YGR252W, strain gcn5, hits give low values 0.964 | S. cerevisiae deletion strains, locus YHR030C, strain SLT2, hits give low values 1.01 | S. cerevisiae deletion strains, locus YHR079C, strain IRE1 (second series), hits give low values 0.989 | S. cerevisiae deletion strains, locus YHR094C, strain hxt1, hits give low values 0.987 | S. cerevisiae deletion strains, locus YHR129C, strain ARP1, hits give low values 1.01 | S. cerevisiae deletion strains, locus YHR200W, strain rpn10, hits give low values 0.988 | S. cerevisiae deletion strains, locus YIL066C, strain RNR3, hits give low values 1.02 | S. cerevisiae deletion strains, locus YIL073C, strain SPO22, hits give low values 1.01 | S. cerevisiae deletion strains, locus YIL125W, strain kgd1, hits give low values 0.972 | S. cerevisiae deletion strains, locus YIR030C, strain dcg1, hits give low values 0.987 | S. cerevisiae deletion strains, locus YJL095W, strain BCK1, hits give low values 1.02 | S. cerevisiae deletion strains, locus YJL134W, strain LCB3, hits give low values 1.01 | S. cerevisiae deletion strains, locus YJL168C, strain set2, hits give low values 0.983 | S. cerevisiae deletion strains, locus YJL187C, strain SWE1 (second series), hits give low values 1.01 | S. cerevisiae deletion strains, locus YJR043C, strain POL32, hits give low values 1 | S. cerevisiae deletion strains, locus YJR075W, strain HOC1, hits give low values 1.01 | S. cerevisiae deletion strains, locus YKL009W, strain mrt4, hits give low values 1 | S. cerevisiae deletion strains, locus YKL068W, hits give low values 0.984 | S. cerevisiae deletion strains, locus YKL085W, strain MDH1 (second series), hits give low values 0.982 | S. cerevisiae deletion strains, locus YKL085W, strain MDH1, hits give low values 0.982 | S. cerevisiae deletion strains, locus YKL190W, strain CNB1, hits give low values 1.02 | S. cerevisiae deletion strains, locus YKR001C, strain vps1, hits give low values 0.989 | S. cerevisiae deletion strains, locus YLR039C, strain RIC1, hits give low values 1.04 | S. cerevisiae deletion strains, locus YLR058C, strain SHM2, hits give low values 1.01 | S. cerevisiae deletion strains, locus YLR102C, strain apc9, hits give low values 0.993 | S. cerevisiae deletion strains, locus YLR262C, strain YPT6, hits give low values 1.04 | S. cerevisiae deletion strains, locus YLR268W, strain sec22, hits give low values 0.999 | S. cerevisiae deletion strains, locus YLR330W, strain CHS5, hits give low values 1 | S. cerevisiae deletion strains, locus YLR342W, strain FKS1 (second series), hits give low values 0.997 | S. cerevisiae deletion strains, locus YLR371W, strain rom2, hits give low values 0.981 | S. cerevisiae deletion strains, locus YLR418C, strain cdc73, hits give low values 0.974 | S. cerevisiae deletion strains, locus YML016C, strain PPZ1, hits give low values 1.01 | S. cerevisiae deletion strains, locus YML032C, strain rad52, hits give low values 0.986 | S. cerevisiae deletion strains, locus YML124C, strain tub3, hits give low values 0.987 | S. cerevisiae deletion strains, locus YMR078C, strain ctf18, hits give low values 0.99 | S. cerevisiae deletion strains, locus YMR223W, strain ubp8, hits give low values 0.984 | S. cerevisiae deletion strains, locus YMR263W, strain SAP30, hits give low values 1.01 | S. cerevisiae deletion strains, locus YMR307W, strain GAS1, hits give low values 1.03 | S. cerevisiae deletion strains, locus YNL067W, strain RPL9B, hits give low values 1.02 | S. cerevisiae deletion strains, locus YNL128W, strain TEP1, hits give low values 1.02 | S. cerevisiae deletion strains, locus YNL153C, strain GIM3, hits give low values 1.01 | S. cerevisiae deletion strains, locus YNL233W, strain BNI4, hits give low values 1.02 | S. cerevisiae deletion strains, locus YNL250W, strain rad50, hits give low values 0.963 | S. cerevisiae deletion strains, locus YNL271C, strain bni1, hits give low values 0.98 | S. cerevisiae deletion strains, locus YNL298W, strain CLA4, hits give low values 0.98 | S. cerevisiae deletion strains, locus YNL307C, strain MCK1, hits give low values 0.991 | S. cerevisiae deletion strains, locus YNL322C, strain KRE1, hits give low values 1.01 | S. cerevisiae deletion strains, locus YNR052C, strain pop2, hits give low values 0.981 | S. cerevisiae deletion strains, locus YOL006C, strain TOP1, hits give low values 1.05 | S. cerevisiae deletion strains, locus YOL012C, strain htz1 0.71 | S. cerevisiae deletion strains, locus YOL147C, strain pex11, hits give low values 0.992 | S. cerevisiae deletion strains, locus YOR061W, strain CKA2, hits give low values 1.01 | S. cerevisiae deletion strains, locus YOR069W, strain VPS5, hits give low values 1.01 | S. cerevisiae deletion strains, locus YOR136W, strain idh2, hits give low values 0.985 | S. cerevisiae deletion strains, locus YOR144C, strain elg1, hits give low values 0.994 | S. cerevisiae deletion strains, locus YOR184W, strain ser1, hits give low values 0.997 | S. cerevisiae deletion strains, locus YOR316C, strain cot1, hits give low values 0.989 | S. cerevisiae deletion strains, locus YPL055C, strain LGE1, hits give low values 1.02 | S. cerevisiae deletion strains, locus YPL241C, strain CIN2, hits give low values 1.01 | S. cerevisiae deletion strains, locus YPR119W, strain clb2, hits give low values 0.988 | S. cerevisiae deletion strains, locus YPR141C, strain kar3, hits give low values 0.975 | S. cerevisiae deletion strains, locus YPR163C, strain tif3, hits give low values 0.991 | S. cerevisiae deletion strains, locus YPR167C, strain met16, hits give low values 0.985 | S. cerevisiae deletion strains, strain wtn01, hits give low values 0.987 | S. cerevisiae strains, strain wild type, hits give low values 1.01
